± gives the standard deviation of the averaged measurements.
What follows are compounds tested on AEK1 (Tb927.3.2440) (assay: percent reduction in TR-FRET probe signal relative to DMSO control; higher = stronger displacement of ATP-site probe (binding)). Conditions: 1 µM; incubation time 1 h.

SMILES | percent reduction in TR-FRET probe signal
CC(C)(C)c1cc(C=C(C#N)C#N)cc(C(C)(C)C)c1O [Tyrphostin 9] | 15.1 ± 1.3%
N#CC(C#N)=Cc1ccc(O)c(O)c1 | 7.98 ± 17%
O=c1[nH]c2ccc(Cl)cc2c(N[C@@H]2CN3CCC2CC3)c1-c1nc2ccccc2[nH]1 | 25.9 ± 11%
COc1ccc(N(C(=O)Oc2c(C)cccc2C)c2ccnc(Nc3ccc(N4CCN(C)CC4)cc3)n2)c(OC)c1 | 12.5 ± 3.4%
COc1ccc2c(c1)/C(=C/c1cnc[nH]1)C(=O)N2 | -2.34 ± 5.7%
O=c1[nH]c2ccccc2n1C1CCN(Cc2ccc(-c3nc4cc5nc[nH]c5cc4nc3-c3ccccc3)cc2)CC1 | -9.38 ± 1.6%
C/C(O)=C(\C#N)C(=O)Nc1cc(Br)ccc1Br | -3.29 ± 1.9%
Cc1ccccc1-n1c(Cn2ncc3c(N)ncnc32)nc2cccc(C)c2c1=O | -5.42 ± 2.9%
Cn1cc(C2=C(c3cn(C4CCN(Cc5ccccn5)CC4)c4ccccc34)C(=O)NC2=O)c2ccccc21 | -6.77 ± 7.9%
CCN1CCN(C(=O)Cc2ccc(Nc3ncc(F)c(Nc4ccc(C(=O)Nc5ccccc5Cl)cc4)n3)cc2)CC1 [Aurora A Inhibitor I] | 24.1 ± 4.8%
CC(C)(C)c1cc(C=C(C#N)C#N)cc(Br)c1O | 17.3 ± 12%
